Assay outcomes as filed in PubChem.
Tb PFK block = qHTS Assay to Find Inhibitors of T. brucei phosphofructokinase; ATP-dependent 6-phosphofructokinase (Trypanosoma brucei brucei), O15648; T. brucei PFK, ADP-Glo luminescence; 0.17% of 330,000 active; AID 485367, 2010; Potency, µM (titrated, usually from 57.5 µM), for the others: top-dose activity, negative = inhibition, actives largely listed as inhibitors;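 note: 0% = uninhibited 1x PFK enzyme wells and -100% = no-enzyme wells; nearly all actives have a fitted effect of over 60% in size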
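ADP-Glo luminescence quantified ADP after 45 min at room temperature, with 1.25 nM T. brucei PFK, 0.1 mM ATP and 0.5 mM fructose-6-phosphate in pH 8.0 TEA buffer. qHTS titrations up to 57 µM; curves classified by quality.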
Pin1 inhibitor = qHTS Assay to Find Inhibitors of Pin1; 0.009% of 390,000 active; AID 504891, 2011; Peptidyl-prolyl cis-trans isomerase NIMA-interacting 1 (Homo sapiens), Q13526; Pin1 FP peptide displacement, HiFluor488, 10 min; Potency, µM (series often up to 115 µM), for inactives: at the top dose activity, negative = inhibition, hits mostly inhibitors; active = well fitted inhibition curve with a large enough effect in the polarisation, with a control signal flat, not every such curve was filed as active; inconclusive = small, poorly fitted or top-dose-only effect, or effect the other way, or a change in a side signal; inactive = no such curve, though single readings can be large or run the other way; the % refers to the polarisation; note: % is set by controls: 0 for no effect and ±100 for the full control effect
Target sequence (Q13526 whole entry, looked up): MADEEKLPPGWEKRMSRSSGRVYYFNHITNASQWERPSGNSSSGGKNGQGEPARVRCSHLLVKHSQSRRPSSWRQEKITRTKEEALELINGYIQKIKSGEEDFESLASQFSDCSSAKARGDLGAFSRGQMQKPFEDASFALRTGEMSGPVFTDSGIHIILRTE
PGK inhibitor = qHTS Assay to Find Inhibitors of Phosphoglycerate Kinase | Phosphoglycerate kinase, glycosomal (Trypanosoma brucei brucei), P07378 | PGK/GAPDH coupled, Kinase-Glo luminescence, 60 min | Potency, µM (highest dose often 57.5 µM), without a hit: at the top dose activity change, negative = inhibition, usual class: inhibitors | 0.043% of 380,000 active | AID 602233, 2012; note: % is set by controls: 0 for no effect and ±100 for the full control effect; nearly all actives have a fitted effect of over 60% in size
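Recombinant glycosomal PGK reaction used 1,3-bisphosphoglycerate generated in-well by GAPDH (100nM final) in 100mM TEA pH 7.6, 5mM MgCl2, 0.01% Tween-20. After 60 minutes at room temperature, ATP was read by Kinase-Glo Plus luminescence end-point.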
ERG Ets-DNA blk = qHTS for Small Molecule Inhibitors of the ERG Ets/DNA interaction | fluorescence polarization, His-ERG Ets domain / labelled DNA | Potency, µM (top dose mostly 76.9 µM), for the others: at the top dose FP activity, negative = inhibition, hits mostly inhibitors | AID 624246, 2012 | 0.028% of 370,000 active | Transcriptional regulator ERG (Homo sapiens), P11308; active = well fitted inhibition curve with a large enough effect in the polarisation, with a control signal flat; inconclusive = small, poorly fitted or top-dose-only effect, or effect the other way, or a change in a side signal; inactive = no such curve, though single readings can be large or run the other way; the % refers to the polarisation;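 note: polarization taken with two DNA probes labelled with fluorescein and Texas red; % of control where 0% means no effect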
Target sequence (P11308 whole entry, looked up, the tested form may be a part): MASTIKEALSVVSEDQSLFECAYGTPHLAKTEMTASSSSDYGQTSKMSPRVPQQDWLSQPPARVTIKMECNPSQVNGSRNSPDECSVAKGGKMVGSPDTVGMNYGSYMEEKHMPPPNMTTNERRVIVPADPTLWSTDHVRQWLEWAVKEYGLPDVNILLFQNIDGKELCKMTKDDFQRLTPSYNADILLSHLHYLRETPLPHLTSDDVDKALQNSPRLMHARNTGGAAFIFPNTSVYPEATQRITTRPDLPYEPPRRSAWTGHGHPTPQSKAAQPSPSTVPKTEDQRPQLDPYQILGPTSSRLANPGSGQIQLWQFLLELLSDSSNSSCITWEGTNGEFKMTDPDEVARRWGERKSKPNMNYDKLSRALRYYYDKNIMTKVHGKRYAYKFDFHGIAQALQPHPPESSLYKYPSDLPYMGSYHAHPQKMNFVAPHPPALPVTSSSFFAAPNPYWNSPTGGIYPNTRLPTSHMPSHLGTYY
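His-tagged ERG Ets domain (1 uM in the protein solution; 300mM KCl, 50mM Tris-HCl, 1mM EDTA, 1mM DTT, pH 7.5) received compound, then a probe mix of 5 nM fluorescein-DNA and 100nM Texas-615-DNA. Fluorescence polarization was read for both dyes.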
BCR signal inh = qHTS Assay to Find Inhibitors of Chronic Active B-Cell Receptor Signaling; ABC-DLBCL IkBa-CBG/CBR reporter, luminescence ratio, 4 h; 0.05% of 340,000 active; Potency, µM (series often up to 46.1 µM), for the others: at the highest dose activity change, negative = inhibition, usual class: inhibitors; active = well fitted inhibition curve with a large enough effect in the signal ratio, with a control signal flat, not every such curve was filed as active; inconclusive = small, poorly fitted or top-dose-only effect, or effect the other way, or a change in a side signal; the % refers to the signal ratio;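 note: plate controls were basal doxycycline-induced cells for no effect and cells given 10 µM MG132 for full effect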
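Compounds up to 46 uM were incubated four hours with TMD8 cells whose green CBG68 luciferase is fused to IkappaBalpha; red CBR luminescence normalised the signal, and concentration-effect curves were fitted to fusion, red and ratio data.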
* marks the source's active call; other numbers are inactive results. Shown are actives, neighbours in structure and some others; about 0.25% of the full set was active somewhere. Unless noted, calls come from the whole dose curve; as a rule, active = well fitted curve in the direction sought with a large enough effect; inconclusive = small, poorly fitted or top-dose-only effect, or another doubt; inactive = no such curve, though single readings can be large; an effect the other way counts as inactive or inconclusive. Potency is the fitted concentration of half-maximal effect.

What do the screens show for `Cc1cccc(OCCc2c(C)[nH]c(=S)[nH]c2=O)c1`?
Tb PFK block: -5%; Pin1 inhibitor: -8%; PGK inhibitor: -1%; ERG Ets-DNA blk: 28µM*; BCR signal inh: -3%

Results for Cc1ccc(NS(=O)(=O)c2ccc3[nH]c(=O)[nH]c3c2)cc1C ?
Pin1 inhibitor: -2%

Results for O=C1NC(=O)C(=Cc2ccco2)C(=O)N1 ?
Pin1 inhibitor: inconclusive; PGK inhibitor: 11µM*; ERG Ets-DNA blk: -5%

How did CCc1c(C)c(C#N)c2nc3ccccc3n2c1Cl do in these assays?
Tb PFK block: 3%; BCR signal inh: 8.2µM*

How did COc1ccc(C2CC(c3ccccc3)Oc3ccc(OC)cc32)cc1 (stereo unspecified) do in these assays?
Pin1 inhibitor: 3%

Results for Cc1ccc(C)n1Cc1ccc(C(=O)O)cc1 ?
Tb PFK block: 6.7µM*; Pin1 inhibitor: inconclusive; PGK inhibitor: 3.2µM*; ERG Ets-DNA blk: 2%; BCR signal inh: -11%

Results for Cc1ccc(N/N=C(\Cc2nc3ccccc3[nH]2)c2ccccc2)cc1 ?
Tb PFK block: 3%; Pin1 inhibitor: 0%; PGK inhibitor: -3%; ERG Ets-DNA blk: 7%; BCR signal inh: 23µM*

How did Cc1onc(-c2ccccc2)c1-c1nc2cc(Cl)ccc2c(=O)o1 do in these assays?
Tb PFK block: 4%; Pin1 inhibitor: 6%; PGK inhibitor: -6%; ERG Ets-DNA blk: -10%; BCR signal inh: 13µM*

Results for NC(=S)n1[nH]c(-c2ccc([N+](=O)[O-])cc2)c(N=Nc2ccc(Cl)cc2)c1=O ?
Tb PFK block: -2%; Pin1 inhibitor: inconclusive; PGK inhibitor: -15%; ERG Ets-DNA blk: -11%; BCR signal inh: 10µM*

How did Cc1ccc(SCC(c2ccccc2)N2CCN(C)CCC2=O)cc1 (stereo unspecified) do in these assays?
Pin1 inhibitor: -11%

Results for O=C(O)CC(C(=O)O)N1C(=O)/C(=C/c2ccc(-c3nc4ccccc4s3)o2)SC1=S (stereo unspecified) ?
Tb PFK block: inconclusive; Pin1 inhibitor: inconclusive; PGK inhibitor: 25µM*; ERG Ets-DNA blk: 13%; BCR signal inh: -18%

How did CCC1(CC)C(=O)C2=C3C1[C@H](C(=O)OC)CC(C(=O)OC)C[C@H]3[C@H]1C(=O)N(C)C(=O)[C@H]1[C@H]2C (stereo partly specified) do in these assays?
Pin1 inhibitor: -14%

What do the screens show for `CN1CCN(Nc2nn3c(=O)c4ccccc4nc3s2)CC1`?
Pin1 inhibitor: 1%

How did O=C1C(=Cc2ccco2)CCC1=Cc1ccco1 do in these assays?
PGK inhibitor: 3.5µM*; ERG Ets-DNA blk: 31%

Results for COc1cccc(C2c3c(ncn(-c4ccccc4C#N)c3=N)Oc3ccc4ccccc4c32)c1 (stereo unspecified) ?
Pin1 inhibitor: 5%

Results for O=C1C(=Cc2ccco2)CCCC1=Cc1ccco1 ?
Pin1 inhibitor: 21%; PGK inhibitor: inconclusive; ERG Ets-DNA blk: 19%

What do the screens show for `CC(/C=C1\SC(=S)N(CCCC(=O)Nc2ccc(C(=O)O)c(O)c2)C1=O)=C\c1ccccc1`?
Tb PFK block: -12%; Pin1 inhibitor: 54µM*; PGK inhibitor: -5%; ERG Ets-DNA blk: -1%; BCR signal inh: inconclusive

How did O=C(CSc1nc2ccccc2n1CCc1ccccc1)N1CCOCC1 do in these assays?
Tb PFK block: 12%; Pin1 inhibitor: -4%; PGK inhibitor: -9%; ERG Ets-DNA blk: -5%; BCR signal inh: inconclusive

How did Cc1ccc(-n2c(=O)c3sccc3n(CC(=O)NCc3ccco3)c2=O)cc1 do in these assays?
Tb PFK block: 0%; Pin1 inhibitor: 4%; PGK inhibitor: -2%; ERG Ets-DNA blk: -3%; BCR signal inh: -2%

What do the screens show for `CCc1ccc(NC(=O)C(C)OC(=O)/C=C/c2ccc(O)c(OC)c2)cc1` (stereo unspecified)?
Tb PFK block: -1%; Pin1 inhibitor: 115%; PGK inhibitor: -9%; ERG Ets-DNA blk: 1%; BCR signal inh: 21µM*

Results for Clc1cccc(OCCn2ccnc2)c1 ?
Tb PFK block: 27µM*; Pin1 inhibitor: 3%; PGK inhibitor: 1%; ERG Ets-DNA blk: -5%; BCR signal inh: -2%

How did O=C1C=C(NCc2ccccc2)C2(CCCCC2)O1 do in these assays?
Tb PFK block: 6%; Pin1 inhibitor: -2%; PGK inhibitor: -6%; ERG Ets-DNA blk: 4%; BCR signal inh: -2%

Results for CCOc1ccc(NS(=O)(=O)c2ccc(Cl)c(N=Nc3c(O)[nH]c(=S)[nH]c3=O)c2)cc1Br ?
PGK inhibitor: 22µM*

Results for CCOc1ccc(N2C(=O)c3cccnc3C2Nc2ccc(Cl)cc2)cc1 (stereo unspecified) ?
Tb PFK block: 0%; Pin1 inhibitor: 8%; PGK inhibitor: inactive; ERG Ets-DNA blk: -2%; BCR signal inh: -23%

What do the screens show for `CC(=O)Nc1ccc(Oc2cc(C#N)c(C#N)cc2N2CCOCC2)cc1`?
Tb PFK block: 3%; Pin1 inhibitor: -1%; PGK inhibitor: 7%; ERG Ets-DNA blk: 0%; BCR signal inh: 21µM*

Results for OC(c1ccccc1)(c1ccccc1)c1cnc2ccccn12 ?
Pin1 inhibitor: 1%

What do the screens show for `N#C/C(=C\c1cccc(NC(=O)c2ccccc2Cl)c1)C(=O)NCCc1ccccc1`?
Tb PFK block: -7%; Pin1 inhibitor: 38%; PGK inhibitor: -4%; ERG Ets-DNA blk: 1%; BCR signal inh: 21µM*

What do the screens show for `O=c1c2[nH]c3ccsc3c2cnn1Cc1ccccc1F`?
Pin1 inhibitor: -4%
